# Records with an inconclusive call do not appear. A call without a number means that no potency is given here. Active and inactive are the calls of the source. The call rests on the fitted dose curve; in most records, active means well fitted inhibition curve with a large enough effect; inconclusive means small, poorly fitted or top-dose-only effect; inactive means flat fitted curve, though single readings scatter.
# Test system: Zika virus NS2B-NS3 protease
# Assay: Primary screen GU AMC qHTS for Zika virus inhibitors (AID 1347154); further: nearly all actives have a fitted effect of over 70% in size
# Settings: Zika NS2B-NS3 unlinked protease, AMC fluorogenic substrate; series mostly up to 54.1 µM
# In short: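 Unlinked Zika NS2B hydrophilic domain/NS3 protease domain noncovalent complex (25 nM final) in 10 mM Tris-HCl pH 8.0, 0.01% Tween 20, with AMC peptide substrate. Fluorescence (ex 340, em 450 nm) change over 15 min, room temperature; percent inhibition fitted to 4-parameter Hill equation.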
row,Compound,Potency
1,CC(C(O)c1ccccc1)N(C)CCOC(c1ccccc1)c1ccccc1 (configuration not stated),inactive
2,CCO[C@H](Cc1ccc(OCCc2ccc(OS(C)(=O)=O)cc2)cc1)C(=O)O,inactive
3,CCCOc1ccc2c(c1)CC[C@@H]1[C@@H]2CC[C@]2(C)C(OC)CC[C@@H]12 (some centres not stated),inactive
4,N#Cc1cc(NC(=O)C(=O)O)c(Cl)c(NC(=O)C(=O)O)c1,inactive
5,O=C1NC(c2ccccc2)(c2ccccc2)C(=O)N1COP(=O)(O)O,inactive
6,CCOC(=O)[C@H](CCc1ccccc1)N[C@@H](C)C(=O)N(CC(=O)O)C1Cc2ccccc2C1,inactive
7,Cc1c(C)c2c(c(C)c1OC(=O)CCC(=O)OCCO)CC[C@@](C)(CCC[C@H](C)CCC[C@H](C)CCCC(C)C)O2,inactive
8,O=C(O)CCCC[P+](c1ccccc1)(c1ccccc1)c1ccccc1,inactive
9,CN(C)CCOC(c1ccccc1)c1ccc(Br)cc1 (configuration not stated),inactive
10,O=C(OCC1(COC(=O)c2cccnc2)CCCC(COC(=O)c2cccnc2)(COC(=O)c2cccnc2)C1O)c1cccnc1,inactive
11,CCCCN(CCN(CCCC)C(=O)N1CCOCC1)C(=O)N1CCOCC1,inactive
12,Cc1[nH]cnc1-c1ccc(Cl)cc1,inactive
13,OCCc1ccccc1,inactive
14,Cc1cc(C(C)(C)C)c(O)c(C(C)(C)C)c1,inactive
15,CCNC(=O)NCCCOc1cccc(CN2CCCCC2)c1,inactive
16,O=S(=O)(O)c1ccc2nc(-c3ccccc3)[nH]c2c1,inactive
17,O=C(CCOCCOCCOCCOCCC(=O)Nc1c(I)cc(I)c(C(=O)O)c1I)Nc1c(I)cc(I)c(C(=O)O)c1I,inactive
